Source: PubChem (several laboratories)
A selection: hits, their analogues and other compounds. The true share with any hit is near 2.9%.
CRFR2-BP ag = agonists of human CRF-binding protein/CRF-R2 receptor complex | 0.46% of 350,000 active | activation, % at 13.2 µM | HEK293 CRF-R2/CRF-BP, calcium dye fluorescence (FLIPR); percent of saturating CRF peptide response | AID 588473;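 active = activation of at least 50%, plus an integration ratio under a set limit after plate pattern correction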;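 also: plate controls were neutral control wells without compound for no effect and CRF at EC100 for full effect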
CRFBP-R2 block = antagonists of CRF-binding protein/CRF-R2 receptor complex. inhibition, % at 11.8 µM. HEK293 CRF-R2/CRF-BP, CRF-induced calcium fluorescence. AID 588475. 0.59% of 350,000 active;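 active = inhibition of the ligand-induced calcium signal above about 50% at the single tested concentration, limit read from the data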
MEKK2mut PB1 HTS = signal of MEK5 binding to mutant human MEKK2 PB1 domain; percent response, % at 10 µM; AID 1530; bead flow cytometry, Alexa488-MEK5 binding to MEKK2 mutant; 0.35% of 290,000 active; in the data active = percent response above about 24%, passing the limit was not always enough
MEKK3 PB1 HTS = raises or lowers MEK5 binding to the human MEKK3 PB1 domain; bead-based flow cytometry, Alexa488-MEK5 binding to MEKK3; actives lie on both sides; 0 = blocked by unlabeled MEK5, 100 = vehicle; 1.4% of 290,000 active; AID 1529; binding response (% of control), % at 10 µM; Q99759;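 active = binding response more than 3 SD above or below the average of its plate-row segment, actives on both sides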;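 also: Alexa488 bead fluorescence after subtracting the streptavidin-only scavenger bead signal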
ABCB6 inh MLPCN = inhibitors of human ABC transporter ABCB6; Q9NP58; K562-ABCB6 porphyrin accumulation, flow cytometry, 1 h; stronger effect = lower value; fluorescence ratio to DMSO, % at 10 µM; 0.19% of 360,000 active; AID 602162;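 active = fluorescence ratio to DMSO below 75%, the collection mean minus 3 SD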;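 also: signal is porphyrin accumulated inside mitochondria; 100% equals median channel fluorescence of DMSO control wells; lower ratio means ABCB6 inhibition with less porphyrin fluorescence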
Target sequence (Q9NP58 whole entry, looked up): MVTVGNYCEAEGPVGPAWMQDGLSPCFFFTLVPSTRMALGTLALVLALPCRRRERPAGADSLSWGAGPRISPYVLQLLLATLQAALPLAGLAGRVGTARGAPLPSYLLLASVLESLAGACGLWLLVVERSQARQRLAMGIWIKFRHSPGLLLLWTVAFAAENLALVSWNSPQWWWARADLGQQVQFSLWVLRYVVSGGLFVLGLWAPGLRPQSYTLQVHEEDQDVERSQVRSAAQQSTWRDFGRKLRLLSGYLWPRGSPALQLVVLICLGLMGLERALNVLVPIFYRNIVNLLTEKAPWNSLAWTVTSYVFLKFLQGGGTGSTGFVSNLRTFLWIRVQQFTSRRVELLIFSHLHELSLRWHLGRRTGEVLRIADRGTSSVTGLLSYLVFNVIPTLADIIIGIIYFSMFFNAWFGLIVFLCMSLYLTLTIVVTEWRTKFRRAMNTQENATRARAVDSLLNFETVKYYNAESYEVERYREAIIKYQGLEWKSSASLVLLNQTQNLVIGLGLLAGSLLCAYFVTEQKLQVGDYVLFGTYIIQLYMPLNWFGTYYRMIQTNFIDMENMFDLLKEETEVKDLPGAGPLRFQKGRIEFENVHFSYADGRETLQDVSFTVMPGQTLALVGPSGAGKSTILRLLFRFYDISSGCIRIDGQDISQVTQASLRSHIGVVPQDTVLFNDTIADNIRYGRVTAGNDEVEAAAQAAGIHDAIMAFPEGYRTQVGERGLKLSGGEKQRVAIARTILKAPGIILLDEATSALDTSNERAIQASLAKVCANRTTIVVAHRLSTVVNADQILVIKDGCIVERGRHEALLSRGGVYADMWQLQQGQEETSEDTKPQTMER
MEKK2wt PB1 HTS = raises or lowers MEK5 binding to wildtype human MEKK2 PB1 domain | AID 1531 | Q9Y2U5 | 1.1% of 290,000 active | binding response (% of control), % at 10 µM | bead flow cytometry, Alexa488-MEK5 binding to MEKK2 WT; actives lie on both sides; in the data active = binding response below about 67% or above about 130%
Starred values were filed as active, the others as inactive; / = no result given.

SMILES	CRFR2-BP ag	CRFBP-R2 block	MEKK2mut PB1 HTS	MEKK3 PB1 HTS	ABCB6 inh MLPCN	MEKK2wt PB1 HTS
COc1ccc(CN(CCc2c[nH]c3ccccc23)Cc2ccc(OC)cc2)cc1	1	63*	/	/	102	/
Cc1cccc(N2C(=O)NC(=O)/C(=C/c3ccc(N4CCOCC4)cc3)C2=O)c1	7	-15	-1	101	97	94
CCN(CC)c1ccc(C=C2C(=O)N(C)C(=S)N(C)C2=O)o1	88*	-92	-2	97	118	79
N[C@@H](Cc1c[nH]c2ccccc12)c1nnc(SCc2ccccc2)o1	0	-28	0	104	98	99
COC(=O)C(Cc1ccc(N(CCCl)CCCl)cc1)N=Cc1ccccc1O (centres undefined)	1	67*	10	102	98	103
O=C1NC(=O)N(Cc2ccc(F)cc2)C(=O)/C1=C\c1ccc(N2CCCC2)cc1	14	-40	10	93	146	18*
CC(=O)c1cccc(OCC(=O)N2CCN(CC(=O)Nc3cccc(F)c3)CC2)c1	-1	8	/	/	102	/
CCOc1cc2c(cc1OCC)-n1cccc1C(c1cccc(F)c1)NC2 (centres undefined)	-3	12	6	106	95	114
Cc1cc(C(=O)O)c(C)n1C1CC1	4	-1	3	99	99	101
COc1ccc(-n2nc(C(=O)NCC(=O)N3CCC4(CC3)OCCO4)c3ccccc3c2=O)cc1Cl	-1	-14	0	95	93	94
CCN(CC)c1ccc(/C=C/[N+](=O)[O-])cc1	251*	-282	-4	96	120	82
COC(=O)C1=C(c2ccc(OC)c(OC)c2)C[C@@H]2CC[C@H]1N2C(=O)N1CCOCC1	-2	1	/	/	100	/
CCN(CC)c1ccc(/C=C2\C(=O)NC(=S)N(c3ccc(OC)cc3OC)C2=O)o1	29	-12	/	/	114	/
COc1cccc(CNCCc2c[nH]c3ccccc23)c1	3	-9	5	105	94	110
C=CCn1c(O)c(/C=C/C=Nc2ccccc2)c(=O)[nH]c1=O	31	-37	0	90	116	98
O=P(/C(=N/O)N1CCOCC1)(N1CCOCC1)N1CCOCC1	-3	55*	2	99	100	101
O=[N+]([O-])c1ccc(-[n+]2c(-c3ccccc3)cc(-c3ccccc3)cc2-c2ccccc2)cc1	69*	-19	9	108	98	126
NC(N)=N/N=C/c1cn(-c2ccccc2)nc1-c1cccs1	1	-72	27	103	103	184*
Cc1cccc(N2C(=O)NC(=O)/C(=C\c3ccc(N4CCOCC4)cc3)C2=O)c1	3	72*	3	107	94	104
CCOC(=O)C(O)(c1ccc(NC(=S)NC(=O)c2ccc(Cl)cc2Cl)cc1)C(F)(F)F (centres undefined)	148*	-190	-2	112	85	102
O=C1NC(=S)NC(=O)C1=Cc1ccc2c(c1)CCN2CCCCl	-3	3	-7	98	101	85
O=C1NC(=O)N(CCNc2ncc(C(F)(F)F)cc2Cl)C(=O)C1/C=N/OCc1c(F)cccc1Cl (centres undefined)	-3	62*	/	/	97	/
Cc1cc(C)cc(N2C(=O)/C(=C\c3ccc(N4CCN(C)CC4)o3)C(=O)NC2=S)c1	57*	-39	-4	99	128	92
CCOC(=O)Cn1cc([N+](=O)[O-])nc1[N+](=O)[O-]	1	-17	6	102	96	101
O=C1CCC[C@@H]2C[C@@]3(C[C@@H]4CCN1[C@H]24)Nc1cc(Cl)ccc1NC3=NCc1ccccc1	2	-11	/	/	98	/
SMILES	CRFR2-BP ag	CRFBP-R2 block	MEKK2mut PB1 HTS	MEKK3 PB1 HTS	ABCB6 inh MLPCN	MEKK2wt PB1 HTS
O=c1[nH]c(=O)n(C2CCCCC2)c(O)c1/C=C/C=Nc1ccccc1	112*	-130	6	104	108	90
CCCCn1nnnc1C(C1CC1)N1CCC2(CC1)C(=O)NCN2c1ccccc1 (centres undefined)	/	/	/	/	97	/
O=c1[nH]c(=O)n(-c2ccccc2)c(O)c1/C=C/C=Nc1ccccc1	28	-51	3	101	115	103
CN1C(=O)C(=Cc2ccc(N3CCCCC3)o2)C(=O)N(C)C1=S	133*	-100	-2	104	98	99
CCC(C)C1N=C(c2ccccc2)c2cc(Cl)ccc2N(CC(=O)NCc2ccco2)C1=O (centres undefined)	4	55*	8	111	101	109
CC(=O)Nc1cc(C(=O)N2CCC3(CC2)OCCO3)ccc1S(=O)(=O)c1ccc(C)cc1	-2	98*	-3	93	99	93
O=C1NC(=O)N(c2ccc(F)cc2)C(=O)/C1=C/c1ccc(N2CCOCC2)cc1	1	-19	-3	99	84	99
Cc1ccc(C)c(OCc2cc(C(=O)N3C[C@H]4C[C@@H](C3)c3cccc(=O)n3C4)no2)c1	-1	1	1	98	99	104
CCOC(=O)c1[nH]c2ccc(OC)cc2c1C(SCC(=O)O)c1ccc(C(F)(F)F)cc1 (centres undefined)	-1	-14	0	98	103	95
Oc1c(Cl)c(Cl)c(Cl)c(Cl)c1Cl	11	54*	4	111	96	114
Cc1ccccc1N1C(=O)NC(=O)/C(=C\c2ccc3c(c2)CCCN3Cc2ccccc2)C1=O	58*	-174	0	117	163	89
O=c1c2ccccc2nc(-c2cccs2)n1-c1ccccc1	0	6	-1	102	105	100
Cc1cc(/C=C2\C(=O)NC(=O)N(c3cccc(Br)c3)C2=O)c(C)n1C	97*	-159	-2	98	101	99
Cc1cc(/C=C2/C(=O)NC(=O)N(c3ccc(Br)cc3)C2=O)c(C)n1C	0	-23	-22	95	95	88
CCN1/C(=C\C=C\C2=[N+](CC)c3ccccc3C2(C)C)C(C)(C)c2ccccc21	260*	-276	/	/	/	/
Cc1ccc(-n2c(O)c(/C=C/C=Nc3ccccc3)c(=O)[nH]c2=O)cc1	53*	-59	0	105	113	99
Cc1ccc(NC(=O)CN2C(=O)CN=C(c3ccccc3)c3cc(Cl)ccc32)cc1	1	8	-5	103	93	100
CN(c1ccccc1)P(=O)(N1CC1)N1CC1	2	54*	/	/	96	/
CC/C(=N\NC(=O)c1ccccc1)c1c(O)n(C2CCCCC2)c(=O)[nH]c1=O	0	23	-5	96	101	97
